Data: paper PMC5540273 (PLoS ONE, 2017)

What was measured:
Conditions in all cases: concentration: 1 μM, replicates: in singlicate; n = 1
MLK1 = tested on: T1, MLK1
T1 construct: gene MAP3K9

MLK2 = tested on: MLK2
MLK3 = tested on: MLK3
MRCKA = tested on: MRCKA
MRCKB = tested on: T2, MRCKB
T2 construct: gene CDC42BPB

MST1R = tested on: MST1R
MST1 = tested on: T3, MST1
T3 construct: gene STK4

MST2 = tested on: T4, MST2
T4 construct: gene STK3

MST3 = tested on: T5, MST3
T5 construct: gene STK24

MST4 = tested on: MST4
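Further: KINOMEscan kinase panel screen.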

Row | SMILES | %Inh (MLK1) [%] | %Inh (MLK2) [%] | %Inh (MLK3) [%] | %Inh (MRCKA) [%] | %Inh (MRCKB) [%] | %Inh (MST1R) [%] | %Inh (MST1) [%] | %Inh (MST2) [%] | %Inh (MST3) [%] | %Inh (MST4) [%]
1 | Cc1nn2c(=O)cc(N3CCO[C@H](C)C3)nc2n1Cc1cccc(Cl)c1Cl [GSK2373693] | 0 | 5 | 9 | 0 | 60 | 0 | 20 | 0 | 0 | 0
2 | CC(C)c1nc(-c2ccc(F)c(NS(=O)(=O)c3c(F)cccc3F)c2)c(-c2ccnc(Nc3ccc(N4CCOCC4)nc3)n2)s1 [GSK1804250] | 52 | 8 | 52 | 4 | 0 | 46 | 17 | 3 | 23 | 23
3 | Nc1ncc(-c2cn[nH]c2)c2scc(-c3ccc4c(c3)CCN4C(=O)Cc3ccccc3)c12 [GSK2593067] | 16 | 0 | 32 | 0 | 0 | 27 | 99.4 | 14 | 0 | 20
4 | O=C(O)C(F)(F)F.O=c1[nH]ccc2nc(N[C@@H]3CCNC3)nc(Nc3cc(Cl)cc(Cl)c3)c12 [GSK2188764] | 95.7 | 0 | 88 | 24 | 35 | 11 | 86 | 80 | 85 | 91.1
5 | Cc1ccc(NC(=O)c2cccc(N3CCCCC3)c2)cc1-c1ccc(C(=O)NCC2CC2)cc1 [GSK1917008] | 0 | 17 | 12 | 17 | 0 | 37 | 13 | 34 | 13 | 1
6 | CCn1cnc2c(NCc3ccccc3)ncnc21 [SKF-96418] | 0 | 27 | 0 | 0 | 0 | 0 | 0 | 14 | 5 | 0
7 | COC(=O)Nc1nc2cc(Oc3ccc(NC(=O)Nc4cccc(SC)c4)cc3)ccc2[nH]1.Cl [GW697999] | 0 | 0 | 0 | 14 | 0 | 29 | 4 | 0 | 0 | 0
8 | Cl.O=C(Nc1ccc(Oc2ccc3[nH]c(NC(=O)c4ccco4)nc3c2)cc1)Nc1cc(C(F)(F)F)ccc1F [GW683134] | 28 | 28 | 49 | 15 | 0 | 41 | 17 | 0 | 8 | 0
9 | O=C(Nc1n[nH]c2nc(-c3cccc(O)c3)ccc12)C1CC1 [SB-711805] | 0 | 13 | 3 | 0 | 0 | 0 | 0 | 0 | 0 | 0
10 | Nc1ncnc2scc(-c3ccc(NC(=O)Cc4cc(F)ccc4F)cc3)c12.O=C(O)C(F)(F)F [SB-731254-M] | 0 | 28 | 34 | 0 | 4 | 20 | 42 | 0 | 30 | 24
11 | COc1ccc(C)c(Nc2ccnc(Nc3ccc(-c4cnc[nH]4)cc3)n2)c1.Cl [GW784041] | 30 | 12 | 0 | 20 | 5 | 0 | 23 | 38 | 17 | 0
12 | Cl.Cl.NC(CNC(=O)c1cc(Br)c(-c2ccnc3[nH]ccc23)s1)c1ccccc1 (centres unmarked) [GSK1322949] | 0 | 0 | 0 | 29 | 93.7 | 5 | 0 | 26 | 5 | 3
13 | O=C(O)C(F)(F)F.O=c1[nH]ccc2nc(N[C@@H]3CCNC3)nc(Nc3ccc4c(c3)S(=O)(=O)CC4)c12 [GSK2181306] | 79 | 9 | 61 | 26 | 54 | 1 | 95.9 | 80 | 96.6 | 95.5
14 | N#CC1(c2cccc(C(=O)Nc3cccc(Oc4ccc5nc(NC(=O)C6CC6)sc5n4)c3)c2)CC1 | 1 | 22 | 17 | 0 | 0 | 0 | 4 | 8 | 0 | 4
15 | N#Cc1cnc2cc(-c3cnc(CNCCN4CCOCC4)s3)ccc2c1Nc1ccc(Oc2ccccc2)cc1 [GW664114] | 78 | 17 | 83 | 9 | 0 | 86 | 20 | 12 | 34 | 18
16 | COc1cccc(CC(=O)N2CCc3cc(-c4cn(C)c5ncnc(N)c45)ccc32)c1 [GSK2608899] | 32 | 41 | 20 | 2 | 0 | 45 | 98.8 | 100 | 31 | 27
17 | Cc1ccc(O)cc1Nc1ccnc2cc(-c3ccc(CN4CCCCC4)o3)ccc12 [GW557777] | 2 | 0 | 2 | 0 | 0 | 5 | 0 | 0 | 17 | 0
18 | Cc1ccc(Nc2ccnc(Nc3ccc(C)c(F)c3)n2)cc1O.Cl [GW582868] | 60 | 0 | 45 | 0 | 0 | 18 | 0 | 9 | 0 | 0
19 | COc1ccc(NC(=O)c2ccoc2)cc1-c1ccc(C(=O)NCC2CC2)cc1 [GW810437] | 0 | 25 | 0 | 0 | 19 | 0 | 22 | 8 | 1 | 0
20 | Cc1ccc(O)cc1Nc1ccnc2ccc(C(C)(C)C)cc12 [GW856805] | 11 | 19 | 19 | 0 | 0 | 0 | 0 | 28 | 12 | 36
21 | COC(=O)Nc1nc2ccc(Oc3ccc(NC(=O)Nc4cc(C(F)(F)F)ccc4F)cc3)cc2[nH]1.Cl [GW654607] | 2 | 21 | 1 | 15 | 0 | 61 | 6 | 0 | 6 | 8
22 | O=C(Nc1n[nH]c2nc(-c3ccccc3O)ccc12)C1CC1 [SB-711880] | 0 | 0 | 0 | 4 | 0 | 10 | 0 | 16 | 0 | 20
23 | CN(c1ccc2c(c1)nc(NCc1ccccc1)n2C)c1ccnc(Nc2ccc(CS(C)(=O)=O)cc2)n1.Cl [GW811603] | 12 | 17 | 2 | 11 | 0 | 23 | 24 | 2 | 0 | 0
24 | CN(c1ccc(F)c(NC(=O)c2cccc(OC(C)(C)C#N)c2Cl)c1)c1ccc2nc(NC(=O)C3CC3)sc2n1 | 0 | 4 | 0 | 0 | 0 | 5 | 0 | 0 | 0 | 0
25 | CSc1ccc(NC2=C(c3ccc(Cl)cc3)C(=O)NC2=O)cc1 [SB-317658] | 0 | 4 | 0 | 0 | 0 | 33 | 29 | 45 | 0 | 6
26 | CC(C)c1nc(-c2cccc(NS(=O)(=O)c3c(F)cccc3F)c2)c(-c2ccnc(Nc3ccc(N4CCOCC4)nc3)n2)s1.Cl [GSK1723980] | 89 | 34 | 73 | 18 | 0 | 17 | 0 | 0 | 13 | 16
27 | COc1cc(Nc2ccnc3cc(-c4ccncc4)ccc23)cc(OC)c1OC.Cl [GW494610] | 2 | 27 | 21 | 0 | 4 | 41 | 9 | 0 | 0 | 0
28 | Fc1cc(Cl)ccc1Nc1ccnc2cc(-c3ccc(CN4CCOCC4)o3)ccc12 [GW560109] | 2 | 0 | 0 | 13 | 0 | 0 | 0 | 0 | 0 | 0
29 | O=C(Nc1c(F)cccc1F)c1cc(C(=O)c2ccccc2F)c[nH]1 [GSK1326180] | 3 | 21 | 0 | 0 | 0 | 0 | 2 | 0 | 0 | 0
